PubChem BioAssay (Tox21)
Inconclusive results are not listed. The source made the active and inactive calls. Unless noted, calls come from the whole dose curve; as a rule, active = well fitted curve in the direction sought with a large enough effect in the repeat runs; inconclusive = weak or mixed curves; inactive = no such curve, though single readings can be large; an effect the other way counts as inactive or inconclusive.

Columns and labels:
[1] = biological target: Luciferin 4-monooxygenase (Photinus pyralis) (UniProt P08659); experiment: qHTS assay to identify small molecule inhibitors of firefly luciferase (AID 1224835); note: nearly all actives have a fitted effect of over 25% in size; note: potency is the fitted concentration of half-maximal effect
Summary of the method: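 Biochemical qHTS: compounds run as interplate titrations against purified firefly enzyme, with D-luciferin and ATP each at its KM concentration. Light output recorded by CCD imaging.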

[2] = qHTS assay to identify small molecule agonists of the constitutive androstane receptor (CAR) signaling pathway - cell viability counter screen (AID 1224836); note: nearly all actives have a fitted effect of over 45% in size
Summary of the method: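 Double-stable HepG2 hepatoma cells (hCAR plus CYP2B6-2.2kb) are treated for 23 h at 37 C with test compounds in 15-point concentration series. PK11195 at 0.75 uM final is co-added. Cell viability is quantified by CellTiter-Fluor.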

[3] = qHTS assay to identify small molecule antagonists of the constitutive androstane receptor (CAR) signaling pathway - cell viability counter screen (AID 1224837); note: nearly all actives have a fitted effect of over 45% in size
Summary of the method: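 Cytotoxicity counter-screen: CellTiter-Fluor fluorescence after 23 h compound exposure (15-point qHTS) in double-stable HepG2-CYP2B6-hCAR cells, with 50 nM CITCO added.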

[4] = biological target: Nuclear receptor subfamily 1 group I member 3 (Homo sapiens) (UniProt Q14994); experiment: qHTS assay to identify small molecule antagonists of the constitutive androstane receptor (CAR) signaling pathway (AID 1224838);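 note: HepG2 cells stably expressing hCAR with CYP2B6 luciferase reporter stimulated by CITCO; nearly all actives have a fitted effect of over 40% in size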
Summary of the method: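 Antagonism measured as luciferase signal (ONE-Glo, 30 min, room temperature) in CAR-stimulated cells: HepG2-CYP2B6-hCAR double-stable line exposed 24 hr at 37 C to compound in a 15-point series plus 50 nM CITCO.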

[5] = biological target: Nuclear receptor subfamily 1 group I member 3 (Homo sapiens) (UniProt Q14994); experiment: qHTS assay to identify small molecule agonists of the constitutive androstane receptor (CAR) signaling pathway (AID 1224839); note: nearly all actives have a fitted effect of over 15% in size; note: potency is the fitted concentration of half-maximal effect;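 for activation: HepG2 cells stably carrying human CAR and a CYP2B6 luciferase reporter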
Summary of the method: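 Readout: firefly luciferase luminescence via ONE-Glo. System: HepG2 double-stable for hCAR and CYP2B6-2.2kb. Conditions: 15-point compound titration, PK11195 at 0.75 uM final, 24 h incubation.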

[6] = qHTS assay to identify small molecule antagonists of the estrogen related receptor signaling pathway with the pleiotropic PPARgamma coactivator (PGC) from Tox21 10K library - cell viability counter screen (AID 1224840; active = well fitted cell-killing curve with a large enough effect in the repeat runs, not every such curve was filed as active; note: nearly all actives have a fitted effect of over 40% in size)
Summary of the method: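 Counter-screen for cytotoxicity: after 17.5 h compound exposure at 37 C, CellTiter-Fluor reagent added to PGC/ERR cells for 30 min and fluorescence read. Cells were seeded at 2,000 per well 6 h before dosing.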

[7] = qHTS assay to identify small molecule antagonists of the estrogen related receptor signaling pathway with the pleiotropic PPARgamma coactivator (PGC) from Tox21 10K library (AID 1224841; call rule not given here; note: actives are mostly falling curves and most rising ones were filed inactive; nearly all actives have a fitted effect of over 50% in size)
Summary of the method: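 Luminescence (One-Glo, 30 min at room temperature) after 18 h compound treatment at 37 C of PGC/ERR reporter cells plated at 2,000 cells/well and settled 6 h beforehand.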

[8] = qHTS assay to identify small molecule agonists of the estrogen related receptor signaling pathway with the pleiotropic PPARgamma coactivator (PGC) from Tox21 10K library (AID 1224842); note: nearly all actives have a fitted effect of over 15% in size
Summary of the method: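 PGC/ERR reporter cell line, 2,000 cells per well, incubated 6 h at 37 C before 23 nL compound in DMSO was added. After 18 h at 37 C, One-Glo luminescence read following 30 min at room temperature.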

[9] = qHTS assay to identify small molecule agonists of the hypoxia (HIF-1) signaling pathway - cell viability counter screen (AID 1224844; calls by dose curve; note: nearly all actives have a fitted effect of over 50% in size)
Summary of the method: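 Cytotoxicity measured by CellTiter-Glo ATP luminescence in the wells also read for beta-lactamase signal. Cells were HRE-bla ME-180 (2,000/well, 0.5% dialyzed FBS), exposed to compounds for 17 h at 37C.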

[10] = qHTS assay to identify small molecule agonists of the hypoxia (HIF-1) signaling pathway (AID 1224846; active = well fitted activation curve with a large enough effect in the signal ratio in the repeat runs, not every such curve was filed as active; the % refers to the signal ratio)
Summary of the method: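 Compounds added to ME-180 cells carrying hypoxia-response-element beta-lactamase reporter (0.5% dialyzed FBS, 5 h preplating), 17 h at 37C; agonist activity detected by CCF4-AM B/G FRET read-out.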

[11] = qHTS assay to identify small molecule agonists of H2AX - cell viability counter screen (AID 1224847; calls by dose curve; note: top concentration of the series differs between compounds; nearly all actives have a fitted effect of over 30% in size)
Summary of the method: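 For this counter screen, overnight-attached CHO-K1 cells received test compounds (15 concentrations, 0.76% DMSO final); 3 hr later at 37C, CellTiter-Glo reagent was added and luminescence recorded after 30 min at room temperature.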

[12] = qHTS assay to identify small molecule antagonists of the estrogen related receptor (ERR) signaling pathway from Tox21 library (AID 1224848); note: nearly all actives have a fitted effect of over 50% in size
Summary of the method: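 Quantitative high-throughput format: ERR reporter cells (2,000/well) pre-incubated 6 h, treated 18 h at 37 C with compounds in DMSO alongside positive and negative controls, then read by ONE-Glo luminescence.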

[13] = qHTS assay to identify small molecule agonists of the estrogen related receptor (ERR) signaling pathway from Tox21 library (AID 1224849; calls by dose curve; note: nearly all actives have a fitted effect of over 15% in size); conditions: ERR reporter cell line, ONE-Glo luciferase, 18 h; at 92.4 µM (top of the series) unless noted
Summary of the method: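 Luminescent agonist read-out (One-Glo, 30-minute room-temperature incubation) following 18-hour compound treatment at 37 C of the ERR cell line, which had been plated 6 hours before dosing.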

[14] = qHTS RealTime-Glo MT Cell Viability Assay in HepG2 cells - 24 hour (AID 1224867); note: nearly all actives have a fitted effect of over 50% in size
Summary of the method: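 HepG2 cells were seeded at 600 cells/well together with NanoLuc luciferase and a cell-permeant prosubstrate, preincubated 5 h at 37 C/5% CO2, then pin-dosed with compounds in DMSO. Nonlytic luminescence from viable cells was read at each time point.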

[15] = qHTS RealTime-Glo MT Cell Viability Assay in HEK293 cells - 32 hour (AID 1224868); note: nearly all actives have a fitted effect of over 50% in size; note: potency is the fitted concentration of half-maximal effect
Summary of the method: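 HEK293 cells were seeded at 600 cells/well together with NanoLuc luciferase and cell-permeant prosubstrate, preincubated 5 h at 37 C/5% CO2, then given compound in DMSO by pintool. Luminescence from viable-cell prosubstrate reduction was read repeatedly over 40 h.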

[16] = A CellTox Green Cytotoxicity Assay to monitor cytotoxicity in HEK293 cells - 0 hour (AID 1224869); note: nearly all actives have a fitted effect of over 50% in size
Summary of the method: (§1)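 Fluorescence from a DNA-binding dye excluded by viable cells was measured repeatedly in the same HEK293 wells (600 cells/well) during continuous compound exposure at 37 C. Each assay gives one read point: 0, 8, 16, 24, 32 or 40 h.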

[17] = qHTS RealTime-Glo MT Cell Viability Assay in HepG2 cells - 40 hour (AID 1224870); note: nearly all actives have a fitted effect of over 50% in size
Summary of the method: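 HepG2 cells (600/well) mixed with RealTime-Glo MT reagent, settled 5 h at 37 C/5% CO2 before compound addition. Nonlytic NanoLuc luminescence from viable-cell prosubstrate reduction read repeatedly during 40 h treatment at 37 C.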

[18] = biological target: Thyrotropin receptor (Homo sapiens) (UniProt P16473); experiment: qHTS assay to identify small molecule agonists of the thyroid stimulating hormone receptor (TSHR) signaling pathway (AID 1224843; calls by dose curve; note: nearly all actives have a fitted effect of over 45% in size)
Summary of the method: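 Agonist-mode screen: TSHR HEK293 cells received test chemicals for half an hour at room temperature, then HTRF cAMP detection reagents for one hour prior to fluorescence measurement. Each chemical ran as a 15-concentration series, triplicated.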

[19] = qHTS assay to identify small molecule agonists of H2AX (AID 1224845; active = well fitted activation curve with a large enough effect in the signal ratio in the repeat runs, not every such curve was filed as active; the % refers to the signal ratio)
Summary of the method: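 Wild-type CHO-K1 cells, plated overnight, exposed 3hr at 37C to 15 concentrations (0.76% DMSO final). Lysed, then HTRF anti-pH2AX (S139) cryptate and anti-H2AX-d2 antibodies, 24 hr room temperature; 665/620 nm emission read.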

[20] = A CellTox Green Cytotoxicity Assay to monitor cytotoxicity in HEK293 cells - 40 hour (AID 1224871); note: nearly all actives have a fitted effect of over 45% in size
Summary of the method: as §1
% is set by controls: 0 for no effect and ±100 for the full control effect.

Chain of Thyrotropin receptor (Homo sapiens) (P16473 whole entry, looked up): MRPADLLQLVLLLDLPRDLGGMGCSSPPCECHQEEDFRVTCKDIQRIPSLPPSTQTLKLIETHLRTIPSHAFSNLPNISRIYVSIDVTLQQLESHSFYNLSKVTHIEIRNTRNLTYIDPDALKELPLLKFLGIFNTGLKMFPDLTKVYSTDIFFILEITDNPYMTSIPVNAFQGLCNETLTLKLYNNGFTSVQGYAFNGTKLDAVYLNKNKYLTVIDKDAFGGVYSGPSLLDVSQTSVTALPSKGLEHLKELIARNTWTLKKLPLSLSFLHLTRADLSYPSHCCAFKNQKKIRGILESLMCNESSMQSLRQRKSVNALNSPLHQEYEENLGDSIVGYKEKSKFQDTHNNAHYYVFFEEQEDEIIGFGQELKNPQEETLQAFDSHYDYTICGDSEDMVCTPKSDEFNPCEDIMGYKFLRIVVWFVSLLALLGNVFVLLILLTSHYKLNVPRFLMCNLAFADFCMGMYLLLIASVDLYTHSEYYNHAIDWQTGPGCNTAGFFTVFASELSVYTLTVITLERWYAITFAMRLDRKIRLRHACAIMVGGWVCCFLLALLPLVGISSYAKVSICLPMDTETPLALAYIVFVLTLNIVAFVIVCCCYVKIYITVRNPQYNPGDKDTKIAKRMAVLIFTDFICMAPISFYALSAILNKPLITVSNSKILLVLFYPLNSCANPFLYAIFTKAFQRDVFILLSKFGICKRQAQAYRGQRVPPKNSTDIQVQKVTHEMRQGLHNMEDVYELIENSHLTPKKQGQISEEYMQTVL
Chain of Nuclear receptor subfamily 1 group I member 3 (Homo sapiens) (Q14994 whole entry, looked up): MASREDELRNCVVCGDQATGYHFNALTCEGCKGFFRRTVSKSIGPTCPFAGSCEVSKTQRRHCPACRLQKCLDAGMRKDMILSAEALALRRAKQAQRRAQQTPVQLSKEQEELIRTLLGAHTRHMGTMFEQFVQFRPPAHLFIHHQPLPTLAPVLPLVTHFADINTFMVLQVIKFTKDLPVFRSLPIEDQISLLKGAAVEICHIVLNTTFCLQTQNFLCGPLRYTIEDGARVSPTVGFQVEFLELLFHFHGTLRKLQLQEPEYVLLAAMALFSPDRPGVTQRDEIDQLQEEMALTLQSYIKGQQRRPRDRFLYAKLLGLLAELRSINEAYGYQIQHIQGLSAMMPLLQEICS
Chain of Luciferin 4-monooxygenase (Photinus pyralis) (P08659 whole entry, looked up): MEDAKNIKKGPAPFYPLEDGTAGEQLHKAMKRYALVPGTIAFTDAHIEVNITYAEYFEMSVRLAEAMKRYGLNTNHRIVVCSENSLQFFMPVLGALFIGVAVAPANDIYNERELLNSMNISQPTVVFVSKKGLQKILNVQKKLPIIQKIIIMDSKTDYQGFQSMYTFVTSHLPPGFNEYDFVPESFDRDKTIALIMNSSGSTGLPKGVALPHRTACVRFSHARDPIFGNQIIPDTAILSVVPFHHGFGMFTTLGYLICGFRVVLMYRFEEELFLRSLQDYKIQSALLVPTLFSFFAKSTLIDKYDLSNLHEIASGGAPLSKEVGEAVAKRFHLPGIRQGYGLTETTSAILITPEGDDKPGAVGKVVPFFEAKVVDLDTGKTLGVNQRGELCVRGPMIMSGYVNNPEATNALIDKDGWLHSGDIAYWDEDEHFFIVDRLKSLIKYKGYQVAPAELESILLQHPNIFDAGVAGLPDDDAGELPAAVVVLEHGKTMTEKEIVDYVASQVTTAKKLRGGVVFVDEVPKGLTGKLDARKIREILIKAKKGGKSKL

C=C(C)C(=O)OCCCCCCCCCCOC(=O)C(=C)C
inactive: Potency [1] | Potency [2] | Potency [3] | Potency [4] | Potency [5] | Potency [6] | Potency [7] | Potency [8] | Potency [9] | outcome [10] | Potency [11] | Potency [12] | activity change, positive = activation [13] 1.48% | outcome [14] | Potency [15] | Potency [16] | Potency [17]

Cc1ccc(S(=O)(=O)NC(=O)NC2CCCC2)cc1
inactive: Potency [1] | Potency [2] | Potency [3] | Potency [4] | Potency [5] | Potency [6] | Potency [18] | Potency [9] | Potency [19] | outcome [10] | Potency [11] | outcome [14] | Potency [15] | Potency [16] | Potency [17] | Potency [20]

CC1(C)[C@@H]2CC[C@]3(C2)[C@@H]1C(=O)CCC3(C)C
inactive: Potency [1] | Potency [2] | Potency [3] | Potency [4] | Potency [5] | Potency [6] | Potency [18] | Potency [9] | Potency [19] | outcome [10] | Potency [11] | outcome [14] | Potency [16] | Potency [17]

CCOc1ccccc1O
active: Potency [15] 1.74 µM
inactive: Potency [1] | Potency [2] | Potency [3] | Potency [4] | Potency [5] | Potency [6] | Potency [18] | Potency [9] | Potency [19] | outcome [10] | Potency [11] | Potency [16] | Potency [17]

C=CC(O)CCCCC (stereo not drawn)
inactive: Potency [1] | Potency [2] | Potency [3] | Potency [4] | Potency [5] | Potency [6] | Potency [8] | Potency [9] | Potency [19] | outcome [10] | Potency [11] | activity change, positive = activation [13] 1.36% | outcome [14] | Potency [16] | Potency [17] | Potency [20]

CC(C(=O)O)c1ccc(/C=C2\CCCCC2=O)cc1 (stereo not drawn)
active: Potency [1] 30.9 µM | Potency [5] 26.6 µM
inactive: Potency [2] | Potency [3] | Potency [4] | Potency [6] | Potency [18] | Potency [9] | Potency [19] | outcome [10] | Potency [11] | Potency [15] | Potency [16] | Potency [17]

Cc1nc(C)c(C)nc1C
inactive: Potency [1] | Potency [2] | Potency [3] | Potency [4] | Potency [5] | Potency [6] | Potency [7] | Potency [8] | Potency [18] | Potency [19] | outcome [10] | Potency [11] | Potency [12] | activity change, positive = activation [13] -0.837% | outcome [14] | Potency [16] | Potency [17]

CC1(C)CC(O)CC(C)(C)N1[O]
inactive: Potency [1] | Potency [2] | Potency [3] | Potency [4] | Potency [5] | Potency [6] | Potency [18] | Potency [9] | Potency [19] | outcome [10] | Potency [11] | Potency [15] | Potency [16] | Potency [17] | Potency [20]
